Results from PubChem BioAssay (NCI).
The panel holds about 83,000 compounds, 20% with a hit somewhere; the sample as a whole holds those more often.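 Compound tested at a single concentration for 48 hours in 96-well plates; a percent growth value below 10 was scored as active.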 Activity calls are given as the source filed them.

Columns and labels:
Test in all cases: NCI-60 one-dose screen, 48 h (100 = growth as untreated, 0 = no growth, -100 = all killed)
Settings in all cases: 10 µM unless noted
HCT-15 colon = tested on: HCT-15 colon
HT29 colon = tested on: HT29 colon
SNB-75 CNS = tested on: SNB-75 CNS
SNB-19 CNS = tested on: SNB-19 CNS
U251 CNS = tested on: U251 CNS
PC-3 prostate = tested on: PC-3 prostate
SK-MEL-5 melanoma = tested on: SK-MEL-5 melanoma
UACC-62 melanoma = tested on: UACC-62 melanoma
LOX IMVI melanoma = tested on: LOX IMVI melanoma
SK-MEL-28 melanoma = tested on: SK-MEL-28 melanoma

Measured: growth

C=C1C(=O)O[C@H]2[C@H]1CC/C(Cn1cc(CNCCc3c[nH]c4ccc(Cl)cc34)nn1)=C\CC[C@@]1(C)O[C@@H]21
inactive: HCT-15 colon 88.6% | HT29 colon 21.2% | SNB-75 CNS 69.6% | SNB-19 CNS 83.7% | U251 CNS 60.2% | PC-3 prostate 75% | SK-MEL-5 melanoma 86.6% | UACC-62 melanoma 63% | LOX IMVI melanoma 62% | SK-MEL-28 melanoma 81.5%

Clc1ccc(-c2cn(-c3ccccc3)c(-c3ccccc3)n2)cc1
inactive: HCT-15 colon 79.4% | HT29 colon 85.3% | SNB-75 CNS 87.7% | SNB-19 CNS 79.1% | U251 CNS 78.2% | PC-3 prostate 59.4% | SK-MEL-5 melanoma 85.9% | UACC-62 melanoma 92.2% | LOX IMVI melanoma 95.8% | SK-MEL-28 melanoma 93.8%

COc1cc2oc(-c3cccc(C(=O)Nc4ccc(C)cc4)c3)cc(=O)c2c(OC)c1OC
active: SK-MEL-5 melanoma -60.3% | UACC-62 melanoma -33.8% | LOX IMVI melanoma -7.81% | SK-MEL-28 melanoma 7.12%
inactive: HCT-15 colon 17.6% | HT29 colon 11.2% | SNB-75 CNS 45.5% | SNB-19 CNS 67.9% | U251 CNS 42.1% | PC-3 prostate 45%

Nc1ccc2c(S(=O)(=O)O)ccc(S(=O)(=O)O)c2c1
inactive: HCT-15 colon 105% | HT29 colon 105% | SNB-75 CNS 92% | SNB-19 CNS 93.5% | U251 CNS 99.5% | PC-3 prostate 91.9% | SK-MEL-5 melanoma 93.5% | UACC-62 melanoma 90.5% | LOX IMVI melanoma 98.1% | SK-MEL-28 melanoma 116%

CC(/C=N/NC(=O)c1cc(-c2ccco2)[nH]n1)=C\c1ccccc1
inactive: HCT-15 colon 93.2% | HT29 colon 113% | SNB-75 CNS 66.8% | SNB-19 CNS 100% | U251 CNS 96.7% | PC-3 prostate 92.1% | SK-MEL-5 melanoma 98.8% | UACC-62 melanoma 94% | LOX IMVI melanoma 97.9% | SK-MEL-28 melanoma 104%

c1ccc2[nH]c(SSc3nc4ncncc4[nH]3)nc2c1
inactive: HCT-15 colon 26.9% | HT29 colon 29.5% | SNB-75 CNS 45.5% | SNB-19 CNS 84.4% | U251 CNS 54% | PC-3 prostate 42.9% | SK-MEL-5 melanoma 28.1% | UACC-62 melanoma 12.7% | SK-MEL-28 melanoma 86%
active: LOX IMVI melanoma 4.64%

Fc1ccc(Nc2nc3nonc3nc2Nc2ccc(F)cc2)cc1
active: HCT-15 colon 6.25% | HT29 colon 2.83% | SNB-75 CNS -12.9% | U251 CNS -6.58% | PC-3 prostate 1.43% | SK-MEL-5 melanoma -46.4% | UACC-62 melanoma 3.98% | LOX IMVI melanoma 2.74% | SK-MEL-28 melanoma 4.39%
inactive: SNB-19 CNS 23%

CCC(=O)OC1=C(C)SC2=NC(c3ccc(Cl)c(Cl)c3)=CC(c3cc(OC)c(OC)c(OC)c3)N21 (stereo not given)
inactive: HCT-15 colon 89.8% | HT29 colon 103% | SNB-75 CNS 76.9% | SNB-19 CNS 94.5% | U251 CNS 95.9% | PC-3 prostate 91.8% | SK-MEL-5 melanoma 98.7% | UACC-62 melanoma 87.8% | LOX IMVI melanoma 99.6% | SK-MEL-28 melanoma 104%

COc1ccc(OC)c(Nc2nc3nonc3nc2Nc2cccc(Br)c2)c1
inactive: HCT-15 colon 13.1% | SNB-19 CNS 14.6% | UACC-62 melanoma 18.7% | SK-MEL-28 melanoma 30.2%
active: HT29 colon 3.47% | SNB-75 CNS 3.07% | U251 CNS 3.05% | PC-3 prostate 1.15% | SK-MEL-5 melanoma -47.8% | LOX IMVI melanoma 4.56%

O=C(Nc1ccccc1)c1sc(-c2cccc(C(F)(F)F)c2)cc1O
inactive: HCT-15 colon 69.5% | HT29 colon 93.7% | SNB-75 CNS 78.5% | SNB-19 CNS 69.6% | U251 CNS 51.6% | PC-3 prostate 81% | SK-MEL-5 melanoma 18.4% | UACC-62 melanoma 23.3% | LOX IMVI melanoma 86.4% | SK-MEL-28 melanoma 53%

N[C@H]1CCC[C@@H]1NCCCCN1C(=O)c2cccc3cccc(c23)C1=O
inactive: HCT-15 colon 83.6% | HT29 colon 26.2% | SNB-75 CNS 75.7% | SNB-19 CNS 77% | U251 CNS 63% | PC-3 prostate 55% | SK-MEL-5 melanoma 91.6% | UACC-62 melanoma 95.7% | LOX IMVI melanoma 26.1% | SK-MEL-28 melanoma 90.3%

N#C/C(=C\c1ccc(Br)cc1)n1nnc2cc(Cl)c(Cl)cc21
active: HT29 colon 9.9% | LOX IMVI melanoma -9.55%
inactive: HCT-15 colon 14% | SNB-75 CNS 25.5% | SNB-19 CNS 47.7% | U251 CNS 23.4% | PC-3 prostate 33.5% | SK-MEL-5 melanoma 43.3% | UACC-62 melanoma 46.7% | SK-MEL-28 melanoma 51.4%

COc1cc(NC(=O)c2cccc(-c3cc(=O)c4c(OC)c(OC)c(OC)cc4o3)c2)cc(OC)c1OC
active: SK-MEL-5 melanoma 8.34%
inactive: HCT-15 colon 40.7% | HT29 colon 31.1% | SNB-75 CNS 74.7% | SNB-19 CNS 56.3% | U251 CNS 44.9% | PC-3 prostate 52.4% | UACC-62 melanoma 50.5% | LOX IMVI melanoma 24.4% | SK-MEL-28 melanoma 63.5%

O=[N+]([O-])c1ccc(-c2cc3c(Nc4ccc(OCc5cccc(Cl)c5)c(Cl)c4)ncnc3s2)cc1
inactive: HCT-15 colon 55.3% | HT29 colon 47.3% | SNB-75 CNS 69.8% | SNB-19 CNS 67.6% | U251 CNS 52.8% | PC-3 prostate 48% | SK-MEL-5 melanoma 97.6% | UACC-62 melanoma 78.3% | LOX IMVI melanoma 66.4% | SK-MEL-28 melanoma 86.8%

O=C(c1ccccc1)c1ccc(Cl)c([N+](=O)[O-])c1
inactive: HCT-15 colon 90% | HT29 colon 83% | SNB-75 CNS 87.7% | SNB-19 CNS 98.5% | U251 CNS 97.1% | PC-3 prostate 90.2% | SK-MEL-5 melanoma 101% | UACC-62 melanoma 93.2% | LOX IMVI melanoma 37.1% | SK-MEL-28 melanoma 96.8%

O=C1CSC(c2ccc(O)cc2)N1c1nnc(Cn2cnnc2)o1 (stereo not given)
inactive: HCT-15 colon 110% | HT29 colon 55.8% | SNB-75 CNS 53.8% | SNB-19 CNS 97.9% | U251 CNS 110% | PC-3 prostate 88.7% | SK-MEL-5 melanoma 105% | UACC-62 melanoma 97.2% | LOX IMVI melanoma 99.9% | SK-MEL-28 melanoma 77.9%

CCCCCOC(=O)c1ccc(NC(=O)CNCC(C)C)cc1
inactive: HCT-15 colon 86.8% | HT29 colon 80.6% | SNB-75 CNS 86.3% | SNB-19 CNS 90.6% | U251 CNS 93.1% | PC-3 prostate 65.8% | SK-MEL-5 melanoma 95.7% | UACC-62 melanoma 91.6% | LOX IMVI melanoma 94.4% | SK-MEL-28 melanoma 105%

CCOC(=O)c1c(C)[nH]c(C(=O)CCC(=O)OC)c1C
inactive: HCT-15 colon 92.4% | HT29 colon 86.7% | SNB-75 CNS 106% | SNB-19 CNS 106% | U251 CNS 99.9% | PC-3 prostate 81.2% | SK-MEL-5 melanoma 106% | UACC-62 melanoma 101% | LOX IMVI melanoma 103% | SK-MEL-28 melanoma 111%

CC(=O)NCC(=O)Nc1ccc(-c2nnc3ccccn23)nc1.CC(=O)NCC(=O)Nc1ccc(-c2nnc3ccccn23)nc1.[Pt+2]
inactive: HCT-15 colon 109% | HT29 colon 98.3% | SNB-75 CNS 132% | SNB-19 CNS 107% | U251 CNS 99.4% | PC-3 prostate 101% | SK-MEL-5 melanoma 108% | UACC-62 melanoma 110% | LOX IMVI melanoma 106% | SK-MEL-28 melanoma 118%

Nc1nc(Nc2ccc(Cl)cc2)nn1S(=O)(=O)c1ccc(-c2ccc(F)cc2)cc1
inactive: HCT-15 colon 77.4% | HT29 colon 80% | SNB-75 CNS 79% | SNB-19 CNS 88.8% | U251 CNS 88.8% | PC-3 prostate 67.4% | SK-MEL-5 melanoma 98.7% | UACC-62 melanoma 72.5% | LOX IMVI melanoma 83.6% | SK-MEL-28 melanoma 94.5%

CCCCCCCSc1ccc(C(=O)O)cc1
inactive: HCT-15 colon 111% | HT29 colon 112% | SNB-75 CNS 71.2% | SNB-19 CNS 95.4% | U251 CNS 95.1% | PC-3 prostate 99.9% | SK-MEL-5 melanoma 108% | UACC-62 melanoma 98.6% | LOX IMVI melanoma 103% | SK-MEL-28 melanoma 105%

CC1=NN(c2cccc(Cl)c2)C(=O)/C1=C\c1cn(CC(O)CN2CCCCC2)c2ccccc12 (stereo not given)
active: HT29 colon -57.3% | UACC-62 melanoma -47.4% | SK-MEL-28 melanoma -28.1%
inactive: HCT-15 colon 36.8% | SNB-75 CNS 87.2% | SNB-19 CNS 84.2% | U251 CNS 36.5% | PC-3 prostate 62.3% | SK-MEL-5 melanoma 55.5% | LOX IMVI melanoma 11%

O=S(=O)(Cc1ccccc1)c1nc2ccccc2s1
inactive: HCT-15 colon 33.3% | HT29 colon 25.6% | SNB-75 CNS 90% | SNB-19 CNS 97.1% | U251 CNS 92.1% | PC-3 prostate 79.5% | SK-MEL-5 melanoma 67.4% | UACC-62 melanoma 71.1% | LOX IMVI melanoma 10.8% | SK-MEL-28 melanoma 93.8%

C[N+](C)(C)CCOC(OCC[N+](C)(C)C)(c1ccccc1)c1ccccc1
inactive: HCT-15 colon 104% | HT29 colon 104% | SNB-75 CNS 87.3% | SNB-19 CNS 93.9% | U251 CNS 104% | PC-3 prostate 92.7% | SK-MEL-5 melanoma 110% | UACC-62 melanoma 99.3% | LOX IMVI melanoma 98.6% | SK-MEL-28 melanoma 104%

CN1CCN(CCCOc2ccc3nc(Nc4cc(Cl)cc(Cl)c4)ccc3c2)CC1
active: HCT-15 colon -87.6% | HT29 colon -94.4% | SNB-75 CNS -94.5% | SNB-19 CNS -76.2% | U251 CNS -87.5% | PC-3 prostate -57.8% | SK-MEL-5 melanoma -94.9% | UACC-62 melanoma -81.5% | LOX IMVI melanoma -94.4% | SK-MEL-28 melanoma -87.2%

COc1ccc(C(=O)/C=C/c2cc3c(c(OC)c2)OCC(=O)N3)cc1
inactive: HCT-15 colon 33.4% | HT29 colon 19.2% | SNB-75 CNS 20.7% | SNB-19 CNS 76.1% | U251 CNS 67.6% | PC-3 prostate 49.6% | SK-MEL-5 melanoma 84.2% | UACC-62 melanoma 85.3% | LOX IMVI melanoma 40.1% | SK-MEL-28 melanoma 73.1%

COc1cc(-c2cccc([N+](=O)[O-])c2)c(-c2nc(-c3ccccc3)c(-c3ccccc3)n2C2CC2)cc1OC
inactive: HCT-15 colon 56% | HT29 colon 44.5% | SNB-75 CNS 67.7% | SNB-19 CNS 80.4% | U251 CNS 67.3% | PC-3 prostate 24% | SK-MEL-5 melanoma 52.5% | UACC-62 melanoma 53.5% | LOX IMVI melanoma 60.1% | SK-MEL-28 melanoma 87.2%
